D1 ag = agonists of human D1 dopamine receptor. P21728. HEK293 T-REx D1 cells, calcium flux, agonist mode. activation, % at 2 µM. hit rate 1% among 360,000; in the data active = activation above about 30%; also: 0% is about no effect
Target sequence (P21728 whole entry, looked up): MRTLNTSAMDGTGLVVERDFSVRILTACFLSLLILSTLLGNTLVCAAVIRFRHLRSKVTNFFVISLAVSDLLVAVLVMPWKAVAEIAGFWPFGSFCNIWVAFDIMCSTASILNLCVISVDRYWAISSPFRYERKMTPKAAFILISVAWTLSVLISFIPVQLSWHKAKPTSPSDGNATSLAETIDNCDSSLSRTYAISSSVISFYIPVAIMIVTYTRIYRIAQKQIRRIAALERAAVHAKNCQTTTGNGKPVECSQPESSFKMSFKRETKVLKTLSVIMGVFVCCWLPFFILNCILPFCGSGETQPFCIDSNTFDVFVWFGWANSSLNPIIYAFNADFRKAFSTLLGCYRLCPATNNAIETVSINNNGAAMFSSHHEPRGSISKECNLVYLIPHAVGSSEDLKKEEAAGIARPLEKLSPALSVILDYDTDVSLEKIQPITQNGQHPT
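Agonism was scored from calcium flux recorded over 180 s (1 read/s) after pintool compound addition, following a 10-cycle baseline. Cells were inducible force-coupled HEK293 TREx D1, plated overnight at 30 C and loaded with no-wash calcium dye.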
DRD3 agonist = agonists of human D3 dopamine receptor | D3R DiscoveRx beta-arrestin cells, luminescence, 90 min | max activation, % | hit rate 0.58% among 410,000 | AID 652048; in the data active = max activation above about 30%; also: 0% is about no effect
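Cells at 1500/well, incubated overnight, then treated with pinned compounds (dopamine as control) for 90 min at 37 degrees C. DiscoveRx reagent added for 30 - 60 minutes at room temperature; luminescence read.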
D1 antag = blocks dopamine activation of the human D1 receptor; P21728; HEK293 TREx D1 cells, calcium flux, dopamine EC80; stronger effect = lower value; activity change, negative = inhibition, % at 10 µM; hit rate 3.2% among 360,000; in the data active = activity change below about -30%; also: % is scaled to controls: 0 for no effect and ±100 for the full control effect
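Allosteric or orthosteric antagonism assessed as attenuation of the calcium response to EC80 dopamine, added 180 s after compound, in induced HEK293 Trex D1 cells loaded with no-wash calcium dye.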
D1 PAM = potentiators of human D1 dopamine receptor; P21728; HEK293 TREx D1 cells, calcium flux, dopamine EC20 potentiation; potentiation, % at 10 µM; hit rate 0.036% among 360,000; AID 504651; in the data active = potentiation above about 30%; also: 0% is about no effect
DRD3 antagonist = antagonists of human D3 dopamine receptor; hit rate 2.5% among 360,000; D3R cells, DiscoveRx beta-arrestin luminescence, antagonist mode; stronger effect = lower value; AID 652054; max response, negative = inhibition, %; in the data active = max response below about -50%; inconclusive = no clear call, values can overlap the other calls; also: % is scaled to controls: 0 for no effect and ±100 for the full control effect
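Cells expressing the human receptor were seeded at 1500 cells/well, incubated overnight at 37 degrees C in 5% CO2, then exposed to library compounds with dopamine controls for 90 minutes at 37 degrees C before luminescent detection.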
ERG-DNA inh = blocks human ERG Ets domain binding to DNA; fluorescence polarization, His-ERG Ets domain / labelled DNA; AID 624246; Potency, µM (doses to about 76.9 µM), for inactives: top-dose FP activity, negative = inhibition, actives largely listed as inhibitors; hit rate 0.028% among 370,000; P11308; active = well fitted inhibition curve with a large enough effect in the polarisation, with a control signal flat; inconclusive = small, poorly fitted or top-dose-only effect, or effect the other way, or a change in a side signal; inactive = no such curve, though single readings can be large or run the other way; the % refers to the polarisation;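 also: polarization taken with two DNA probes labelled with fluorescein and Texas red; potency is read from the fitted curve at half-maximal effect; % of control where 0% means no effect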
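His-tagged ERG Ets domain (1 uM in the protein solution; 300mM KCl, 50mM Tris-HCl, 1mM EDTA, 1mM DTT, pH 7.5) received compound, then a probe mix of 5 nM fluorescein-DNA and 100nM Texas-615-DNA. Fluorescence polarization was read for both dyes.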
Numbers without * were called inactive; ? = inconclusive; · = not tested or not shown. Hits are enriched below; roughly 6.1% of the tested compounds scored in any of these assays.

SMILES	D1 ag	DRD3 agonist	D1 antag	D1 PAM	DRD3 antagonist	ERG-DNA inh
CC1CCN(C(=O)COC(=O)C2CCN(S(=O)(=O)c3c(Cl)cccc3Cl)CC2)CC1	19	-1	-14	-8	-2	13%
CCCOc1ccc(C(=O)NNC(=S)NC(C)=O)cc1	1	3	-34*	0	15	-2%
Cc1ccc(-c2ccc(SCC(=O)NCC3CCCO3)nn2)cc1 (stereo unspecified)	3	-2	-34*	-2	-12	-15%
O=C(COc1nsnc1N1CCOCC1)Nc1ccc(Br)cc1	18	-14	-25	·	-20	-2%
OCCNCC(O)Cn1c2ccccc2c2ccccc21 (stereo unspecified)	3	-5	4	-3	-6	9%
CC(C)(C)c1ccc(C(=O)N2CCC2(C)C(=O)Nc2cccc3ncccc23)cc1 (stereo unspecified)	·	84*	·	·	-17	·
CC(=O)Nc1cccc(-c2ccnc3c2CC(C(=O)NCc2cccs2)O3)c1 (stereo unspecified)	·	-12	·	·	-78*	·
COc1ccc(OC)c(-c2cc(C(=O)NCc3cccs3)no2)c1	3	-27	-15	-6	-96*	5%
CC(=O)OCCCNc1cc(Sc2ccc(C)cc2)c2nonc2c1[N+](=O)[O-]	9	-35	-14	-8	-73*	-6%
CCN(CC)C(=O)C1CCCN(Cc2ccccc2)C1 (stereo unspecified)	3	-1	11	-20	-23	·
O=C(C1COc2ccccc2O1)N1CCN(c2nc3ccc([N+](=O)[O-])cc3s2)CC1 (stereo unspecified)	6	-6	-24	0	10	2%
CCOc1ccc(-c2cc(C(=O)NCc3ccccc3Cl)c3ccccc3n2)cc1	-2	-1	-36*	-2	·	-2%
COc1ccc(-c2nc(SCC(=O)Nc3ccccc3)c(-c3ccc(F)cc3)[nH]2)cc1OC	0	-23	-47*	-5	·	-2%
CCc1nn(C(C)C(=O)NCCN2CCCCCC2)c(=O)c2cc3occc3n12 (stereo unspecified)	3	-18	37	-4	-14	-8%
Cn1c(SCc2nc(-c3ccccc3)no2)nnc1-c1cccs1	0	32*	29	-4	11	-7%
Cc1cc(C)cc(-n2c(C)cc(/C=N/NC(=O)CN(c3c(C)cccc3C)S(C)(=O)=O)c2C)c1	2	-4	16	10	?	-13%
CC1CCOC2(O1)C(=O)N(CN1CCN(c3ccccc3F)CC1)c1ccccc12 (stereo unspecified)	·	-8	·	·	-54*	-4%
COc1ccc(-c2nc3c4c(ncn3n2)-c2ccccc2CC42CCCC2)cc1	1	-6	-22	-16	5	7%
CCCCNc1c(-c2ccc(SC(C)CC)c(OC)c2)nc2ccc(C)cn12 (stereo unspecified)	3	55*	-24	-4	66	-9%
CC1(OC(=O)CCc2ccccc2)C(=O)C=C2C=C(c3ccc(C#N)cc3)N(CCN3CCOCC3)C=C2C1=O (stereo unspecified)	1	3	-1	1	0	0%
COc1cc2c(cc1OC)CN(C(=S)Nc1ccc(Cl)cc1)CC2	7	7	-35*	-6	18	9%
O=C(NC(c1ccccc1)c1ccc2ccccc2n1)C1CCN(CCOc2ccc(Cl)cc2)CC1 (stereo unspecified)	·	12	·	·	1	·
Cc1ccc(C(NC(=O)C2CCN(CCOc3ccccc3)CC2)c2ccccn2)cc1 (stereo unspecified)	·	7	·	·	-70*	·
Cc1ccc(/C(O)=C2/C(=O)C(=O)N(CCCn3ccnc3)C2c2cccnc2)cc1 (stereo unspecified)	·	-7	·	·	-14	-6%
COc1ccc(OC)c(NC(=O)Nc2nc(C(N)C(C)C)cs2)c1 (stereo unspecified)	·	-10	·	·	-12	·
C=CCOc1ccc(/C=N/NC(=O)CN2CCOCC2)cc1OCC	1	5	2	-5	2	-12%
CCOc1ccc(-n2nc3ccc(NC(=O)CC)cc3n2)cc1	6	6	8	-4	16	1%
COc1ccc(Cl)cc1NC(=O)COC(=O)C1CC(=O)N(Cc2ccccc2)C1 (stereo unspecified)	·	2	·	·	-2	-3%
CCc1ncn(CCc2ccccc2OC)c1C(C)C	·	-16	·	·	-24	·
